# Data from PubChem BioAssay (NCI).
# About 83,000 compounds went through this panel and 20% of them were active in at least one assay; those are over-represented in the sample as a whole.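 Results are percent growth after 48 hours of single-concentration exposure. 100 means growth as in untreated cells, lower positive values show inhibition; negative values down to -100 show cell death.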 Values without a mark were called inactive. Activity calls are given as the source filed them. Rule for the calls: active = growth percent below 10; inactive = the rest.
# Key:
# Assay in all cases: NCI-60 one-dose screen, 48 h (100 = growth as untreated, 0 = no growth, -100 = all killed)
# Settings in all cases: 10 µM unless noted
# [1] = tested on: NCI-H226 lung
# [2] = tested on: NCI-H322M lung
# [3] = tested on: HOP-62 NSCLC
# [4] = tested on: NCI-H460 lung
# [5] = tested on: HOP-92 NSCLC
# [6] = tested on: NCI-H522 lung
# [7] = tested on: A549/ATCC NSCLC
# [8] = tested on: 786-0 renal
# [9] = tested on: COLO 205 colon
# [10] = tested on: DU-145 prostate
# [11] = tested on: K-562 leukemia
# [12] = tested on: MALME-3M melanoma
# [13] = tested on: MDA-MB-231 breast
# [14] = tested on: RXF 393 renal
# [15] = tested on: SF-268 CNS
# [16] = tested on: SF-295 CNS
# [17] = tested on: SF-539 CNS
# [18] = tested on: UACC-257 melanoma
# [19] = tested on: M14 melanoma
# [20] = tested on: HCT-15 colon
SMILES,growth [1],growth [2],growth [3],growth [4],growth [5],growth [6],growth [7],growth [8],growth [9],growth [10],growth [11],growth [12],growth [13],growth [14],growth [15],growth [16],growth [17],growth [18],growth [19],growth [20]
CCCSc1nc(Nc2ccc(/C(C)=N\NC(N)=S)cc2)c(C#N)c(-c2ccc(OC)cc2)n1,27%,80.8%,31.6%,42.8%,-20.9% (active),89%,60.6%,5.18% (active),113%,52.2%,85.1%,49.2%,7.95% (active),10.8%,64.5%,42.2%,18.7%,93.7%,79.5%,75.7%
O=C1C2=C(C(=O)c3c(O)cccc31)C(c1ccco1)c1sc(=O)[nH]c1S2 (stereo not given),-20.7% (active),-97.7% (active),-72.2% (active),-4% (active),69.5%,-5.29% (active),-47.7% (active),62.3%,-89.4% (active),-93.9% (active),22%,-92.3% (active),8.88% (active),32.5%,50.7%,-15.6% (active),-24% (active),-28.2% (active),-97.6% (active),10.8%
CC(=O)Oc1ccccc1C(=O)Nc1ccc(C(=O)/C=C/c2cccs2)cc1,116%,106%,101%,116%,108%,102%,104%,88.7%,126%,113%,101%,104%,113%,126%,107%,99.1%,107%,113%,107%,96.7%
O=C(N/N=C/c1ccc[nH]1)c1[nH]c2ccc(Br)cc2c1-c1ccccc1,35.9%,32.4%,22.2%,2.17% (active),15.5%,-20.2% (active),17.6%,13.7%,6.05% (active),20.6%,3.06% (active),45.1%,14%,53.2%,25.3%,7.67% (active),14.2%,30.3%,13.2%,9.42% (active)
O=C1Nc2cc(Cl)ccc2/C1=C\c1ccc(OCc2ccc([N+](=O)[O-])cc2)cc1,81%,75.1%,79.8%,59.9%,45.8%,66.9%,78%,51%,92.9%,79.9%,83.1%,75.1%,66.2%,64.3%,86.4%,68.2%,80.7%,89.5%,83.3%,77.8%
Cn1ccnc1C(=O)/C=C/c1ccc(NC(=O)Nc2ccccc2)cc1,35.9%,28.8%,16.1%,-56.7% (active),57.4%,11.9%,6.79% (active),5.89% (active),11.1%,4.23% (active),7.81% (active),69.6%,-2.86% (active),-5.31% (active),3.22% (active),3.79% (active),-29.5% (active),80%,24.8%,12.4%
O=C(N/N=C/c1ccco1)c1[nH]c2ccc(Br)cc2c1-c1ccccc1,50.1%,42.1%,35.4%,2.19% (active),48.7%,-39.7% (active),35.4%,16.4%,-35.2% (active),13.4%,8.75% (active),54.9%,6.62% (active),62.2%,29.9%,21.8%,-15.1% (active),72.5%,11.6%,10.4%
CC(=O)Oc1ccccc1C(=O)Nc1ccc(C(=O)/C=C/c2ccncc2)cc1,92.5%,78.3%,91.4%,45.8%,66.1%,71.8%,56.5%,33.9%,66%,35.6%,6.54% (active),86.6%,33.6%,-4.73% (active),85.5%,49.5%,4.63% (active),92.4%,30.3%,-23.9% (active)
O=C1Nc2ccccc2Oc2ccc(S(=O)(=O)CC3CO3)cc21 (stereo not given),95.7%,93.7%,101%,79.5%,88.8%,32.8%,77.2%,98.1%,50.1%,61.2%,18%,87.7%,48.4%,58.1%,80.2%,66.3%,69.7%,65%,57.5%,21.2%
NS(=O)(=O)c1ccc(Nc2nc(SCC(=O)c3ccc(Cl)cc3)nc3ccccc23)cc1,87.1%,86.5%,95.3%,97.1%,84.4%,88%,97.1%,96%,107%,97.1%,84%,92.8%,87.9%,103%,104%,95.1%,88.3%,102%,97%,86.6%
O=C(c1ccc(O)cc1)C1[C@H](c2ccc(Cl)cc2)[C@@H](c2ccccc2)NC12C(=O)Nc1ccc(Cl)cc12 (stereo not given in full),42.3%,61.2%,64.6%,20.6%,35.2%,71.7%,33.5%,52.3%,61%,52.4%,28.1%,74.5%,48.6%,27.7%,37.7%,41.1%,66.4%,62.9%,47.7%,28.9%
Clc1ccc2oc3c(NCCCN4CCOCC4)c4ccccc4nc3c2c1,16.4%,21.6%,43.5%,6.4% (active),33%,28.2%,25.1%,20%,13.2%,16.8%,1.61% (active),24.1%,25.2%,13.9%,38.1%,17.4%,19.9%,50.5%,31.8%,3.77% (active)
CCOC(=O)c1csc(NC(=O)CSc2nc3sc4c(c3c(=O)n2-c2ccc(Cl)cc2)CCCC4)n1,101%,101%,101%,100%,77.8%,93.3%,98.6%,103%,133%,107%,93.4%,104%,94.6%,100%,89%,91.9%,104%,100%,93.1%,97.7%
COc1cc(/C=C/C(=O)c2ccc(Cl)cc2)ccc1Oc1nc(NCCO)nc(N2CCOCC2)n1,96.5%,95.8%,92.7%,106%,102%,96.8%,103%,101%,116%,107%,35.9%,93.5%,104%,97.8%,97.6%,101%,95.9%,114%,98.7%,98.2%
O=C(CSc1nc2sc3c(c2c(=O)n1-c1ccc(Cl)cc1)CCCC3)N/N=C/c1ccc(F)cc1,113%,104%,105%,81.4%,97.3%,100%,88.1%,98.9%,117%,82.1%,45.4%,100%,86.2%,118%,102%,106%,102%,109%,90.5%,73.9%
C=CCn1c(SCC(=O)c2ccc(Br)cc2)nnc1-c1c[nH]c2ccccc12,90.1%,99.5%,103%,106%,91.4%,96.3%,103%,98.6%,108%,106%,85.5%,90.7%,96.9%,113%,102%,93.2%,91.8%,108%,97.4%,99%
O=C1NC(=C(Cl)Cl)/C(=N/S(=O)(=O)N2CCCCC2CC2(C(F)(F)F)N=N2)N1 (stereo not given),89.7%,97.9%,96%,84.6%,-51.6% (active),-59.3% (active),111%,-24.7% (active),-17.5% (active),74%,2.72% (active),-71% (active),-21.4% (active),-28.8% (active),49.3%,99.3%,-22% (active),82.6%,24.4%,-67.3% (active)
O=C(CSc1nc2sc3c(c2c(=O)n1-c1ccc(Cl)cc1)CCCC3)NNC(=O)Nc1cccc(C(F)(F)F)c1,32.6%,49.4%,37.9%,5.83% (active),-14.1% (active),23.1%,24%,30.3%,27%,18.2%,13.1%,29.8%,59%,81.7%,40.8%,6.43% (active),51.1%,35.3%,32.1%,12.9%
CCN(CC)c1ccc(C=O)c(OCc2cn(CC(=O)Nc3ccc(Cl)cc3)nn2)c1,77.5%,94.9%,89.9%,52%,81.4%,80.9%,87.9%,72.9%,111%,81%,51.7%,91.5%,80.4%,34.1%,84.6%,65.8%,75%,108%,87.7%,61.4%
CC(C)(O)c1cncc(-c2ccc3ncnc(N4CCc5cc(F)c(Cl)cc54)c3c2)c1,23.7%,-0.361% (active),30.2%,17.2%,-6.69% (active),18.5%,15.8%,11.7%,30.1%,14.4%,33.6%,16.1%,30.3%,-17% (active),26.1%,7.56% (active),4.86% (active),42.8%,32.2%,14.1%
COc1ccc(Cc2nn(CC(=O)N/N=C/c3ccc(Cl)cc3)c(=O)c3c(C)noc23)cc1,69.8%,94.8%,70.4%,64.9%,89.5%,74.4%,46%,52.6%,102%,93%,96.3%,95%,76.2%,77.7%,83.9%,69.3%,58.7%,90.9%,89.9%,88.3%
CCCCN1C(=O)/C(=c2\sc3n(c2=O)C2C(NN=3)N(CC)C(=O)N2CC)c2cc(Cl)ccc21 (stereo not given),89.8%,96.3%,83.1%,78.5%,71.3%,46.5%,89.3%,90.7%,114%,94.8%,25.3%,73.9%,58.3%,77%,75.4%,62.3%,59.4%,89.4%,70.3%,43.9%
Cc1ccc2c(n1)C(=O)C(Cl)=C(Nc1cccc(C(C)C)c1)C2=O,35.4%,85%,89.1%,78.8%,110%,23.4%,29.9%,68.4%,112%,22.5%,3.49% (active),83.8%,45.8%,73.1%,80.9%,70.1%,80.7%,1.85% (active),44.7%,32.4%
[Cl][Ru].c1ccc(-c2cc(-c3ccccn3)nc(-c3ccccn3)c2)cc1.c1ccc(-c2ccnc3c2ccc2c(-c4ccccc4)ccnc23)cc1,-18% (active),-6.84% (active),25.1%,-63% (active),-42.9% (active),-52.8% (active),14.8%,6.1% (active),-77.9% (active),7.67% (active),1.44% (active),-34.3% (active),-48.4% (active),-39% (active),13.8%,-23.1% (active),-20.5% (active),-28.7% (active),-57.1% (active),45.8%
CS(=O)(=O)Nc1ccc(-c2nn(-c3ccc(S(C)(=O)=O)cc3)cc2/C=C/C(=O)c2ccc(NC(=O)CO[N+](=O)[O-])cc2)cc1,89.3%,102%,100%,110%,103%,99.1%,101%,102%,114%,116%,102%,107%,93.4%,95%,108%,97.2%,101%,103%,111%,99.6%
COc1ccc(COc2ccc(/C=C3/C(=O)Nc4cc(Cl)ccc43)cc2)cc1,89.4%,87.7%,95.4%,98.2%,93.1%,92%,98.7%,110%,101%,98.2%,113%,86.6%,91.2%,105%,99.5%,101%,85.8%,106%,97.7%,104%
O=C1[C@H]2Cc3c([nH]c4ccccc34)[C@@H](c3ccc(Br)cc3)N2C(=O)CN1C1CCN(Cc2ccccc2)CC1,39.5%,67%,54%,30%,28.9%,-36.7% (active),20.7%,41.1%,12.7%,38.8%,-28.2% (active),62.2%,49%,42.7%,37.5%,32.4%,65.4%,53.3%,35.8%,15.8%
CN(C)CCCOc1c2ccccc2nc2c1oc1ccc(Cl)cc12,-6.99% (active),-9.94% (active),14.2%,4.37% (active),3.66% (active),-57.1% (active),-2.75% (active),7.33% (active),-24.5% (active),-1.68% (active),-14.3% (active),-8.62% (active),7.86% (active),-74.1% (active),14.6%,5.01% (active),6.92% (active),20%,-87.3% (active),-21.4% (active)
